Test results from PubChem BioAssay AID1117279 (The Scripps Research Institute Molecular Screening Center, 2014).
The whole screen tested about 1,100 compounds, of which about 40 (4%) were called active.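 The calls were made as follows: active = average inhibition above the solvent-only control wells' mean plus 3 SD (cut at about 15% in these data); inactive = the rest.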 A selection follows.

Experiment: TTR promoter reporter inhibitors in hepatoma cells, counter-screen for TTR transcription activator project, cell-based, luminescence, HuH7 hepatoma (AID 1117279);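 also: 0% = cells with DMSO only and 100% = cells with inhibitor control FD; inhibitors lower well luminescence so higher value means more inhibition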
Details: HuH7 TTR promoter-Gaussia luciferase reporter, at 16.7 µM, active compounds read high
With `O=C(Nc1ccccc1C(=O)N1CCCCCC1)c1ccccc1Cl` the inhibition was -17.5% (inactive). For `CCOC(=O)c1c(-c2ccccc2)oc2ccc(OCC(N)=O)cc12`, the inhibition was -17.5% (inactive). For `Cc1cc(C)c2nc3nc(C)cc(C)c3c(N)c2c1`, the inhibition was -40.1% (inactive). For `C(=N\n1cnnc1)/c1cccnc1`, the inhibition was -6.37% (inactive). With `N#Cc1cccc(CN2CCC(=O)N(CCO)CC2)c1` the inhibition was -7.6% (inactive). In the case of `O=C(NC(=O)c1ccccc1N1CCCCC1)Nc1ccc(Br)cc1`, the inhibition is reported as -2.62% (inactive). With `C=C1C(C(C)C)N(C)C2=NC(c3ccccc3)CC(=O)N12` (stereo unspecified) the inhibition was -4.18% (inactive). In the case of `C[C@H](NC(=O)C1CCN(S(=O)(=O)c2ccccc2)CC1)C(=O)NCc1ccccc1`, the inhibition is reported as -13.1% (inactive). For `Cc1c(NS(=O)(=O)c2ccc(NC3CCCC3)c([N+](=O)[O-])c2)c(=O)n(-c2ccccc2)n1C`, the inhibition was 17.4% (active). In the case of `Nc1nc(SCC(=O)Nc2ccc(Cl)c([N+](=O)[O-])c2)n[nH]1`, the inhibition is reported as -10% (inactive). For `O=S(=O)(NCc1ccccc1Br)c1ccccc1Br`, the inhibition was 6.86% (inactive). With `O=C(O)C1OC(C(=O)O)C2C1C(F)(F)C2(F)F` (stereo unspecified) the inhibition was -13.2% (inactive). In the case of `COc1cccc(-c2cnc(C(O)c3ccccc3OC)[nH]2)c1` (stereo unspecified), the inhibition is reported as -13.2% (inactive). In the case of `Cc1cccc(C)c1NC(=O)CN1C(=O)C(C)Oc2ccccc21` (stereo unspecified), the inhibition is reported as 1.63% (inactive). For `O=C(NNC1=NCCC1)c1cccc(S(=O)(=O)N2CCCCC2)c1`, the inhibition was -4.93% (inactive). In the case of `O=C(NNC(=O)c1cc(S(=O)(=O)N2CCCCC2)ccc1Cl)c1ccccc1O`, the inhibition is reported as -22.3% (inactive). For `CCOc1ccc(N=C2NC(=O)S/C2=C\c2ccc(O)cc2)cc1`, the inhibition was 24.4% (active). In the case of `COc1ccc(-c2oc3ncn(Cc4ccco4)c(=N)c3c2-c2ccc(OC)cc2)cc1`, the inhibition is reported as 1.5% (inactive). For `Brc1ccc(/C=N/N2CCN(C3c4ccccc4-c4ccccc43)CC2)s1`, the inhibition was -10.1% (inactive). With `O=C(CCC(=O)c1cccs1)NCc1ccccc1` the inhibition was -6.29% (inactive). With `Cc1ccc(CN2CCCOCCS2(=O)=O)cc1` the inhibition was -6.05% (inactive). With `Cc1cccc(N2C(=O)CC(SC(N)=Nc3ccccc3)C2=O)c1` (stereo unspecified) the inhibition was -9.09% (inactive). For `COc1ccc(C2c3ccc(O)cc3Oc3ncn(CCCO)c(=N)c32)cc1OC` (stereo unspecified), the inhibition was -4.61% (inactive). In the case of `Cn1cc(CN2CCCC(CO)C2)c(-c2ccc(Oc3ccccc3)cc2)n1` (stereo unspecified), the inhibition is reported as -9.5% (inactive). With `CCOC(=O)c1cc(-c2ccc(Cl)s2)nc2c1c(C)nn2C` the inhibition was -14.6% (inactive). In the case of `O=C(Nc1cccc(O)c1)c1ccc(C(=O)c2ccccc2)o1`, the inhibition is reported as -11.2% (inactive). For `O=C(NCCCNC(=O)c1ccccc1Cl)c1cnccn1`, the inhibition was -8.25% (inactive). For `CCOc1ccccc1NC(=O)COc1ccc(S(=O)(=O)N2CCCC2)cc1`, the inhibition was -35.5% (inactive). For `CCCCN(C)CCNC(=O)C1CCCN(S(=O)(=O)c2cccc3nsnc23)C1` (stereo unspecified), the inhibition was -18% (inactive). In the case of `O=S(=O)(NCCCN1CCOCC1)c1ccc(F)c(Cl)c1`, the inhibition is reported as -2.54% (inactive). For `COc1ccccc1N1CCN(Cc2cc(OC)c3c(c2)OCO3)CC1`, the inhibition was -8.45% (inactive). In the case of `O=C(CS(=O)(=O)c1ccccc1)Nc1ccc(S(=O)(=O)Nc2ccccn2)cc1`, the inhibition is reported as -15.3% (inactive). For `N=c1ccn(CC(=O)NC(N)=O)c2ccccc12`, the inhibition was -11.8% (inactive). In the case of `C/C(CC(=O)Nc1ccc(N(C)C)cc1)=N\NC(=O)c1ccccc1F`, the inhibition is reported as -16.7% (inactive). For `Cc1cc(C)c(C#N)c(N2CCC(C(N)=O)CC2)n1`, the inhibition was -15.2% (inactive). In the case of `Cc1nc(-c2ccc(Cl)cc2)sc1C(=O)NN`, the inhibition is reported as -6.37% (inactive). For `CCCCOCCCNC(=O)C[C@H]1C[C@@]2(C(=O)OC)C(=C[C@H](C(C)(C)C)O[C@@H]2C)N(CCc2ccc(OC)c(OC)c2)C1=O`, the inhibition was -3.28% (inactive). In the case of `Cc1ccccc1/[N+]([O-])=C/c1ccncc1`, the inhibition is reported as -5.47% (inactive). For `O=C1c2cccc(OCC(=O)N3N=C(c4cccs4)CC3c3ccc(F)cc3)c2CCN1Cc1ccccc1` (stereo unspecified), the inhibition was 9.54% (inactive). In the case of `COC(=O)c1cnn2c(C(F)(F)F)cc(-c3ccco3)nc12`, the inhibition is reported as 2.2% (inactive). For `COc1cc(C(C)=O)ccc1OC(C)C(=O)Nc1ccc(S(=O)(=O)N2CCCC2)cc1` (stereo unspecified), the inhibition was -21.8% (inactive). In the case of `O=C(O)Cn1c(Cc2ccccc2)nc2ccccc21`, the inhibition is reported as -10% (inactive). For `CCCCc1cc(=O)oc2cc(C)cc(OCc3nn[nH]n3)c12`, the inhibition was -25.9% (inactive). With `CC(C)NC(=O)c1ccc(Sc2ccccc2)c([N+](=O)[O-])c1` the inhibition was -1.16% (inactive). In the case of `CC(C)(C)C1CCC(OC(=O)CCC(=O)Nc2ccccc2)CC1` (stereo unspecified), the inhibition is reported as -7.82% (inactive). In the case of `Cc1c(C#N)c(NC(=O)c2ccccc2)n(Cc2ccccc2)c1C`, the inhibition is reported as -8.18% (inactive). In the case of `CCCCCc1ccc(-c2cn(Cc3ccc4ccccc4c3)nn2)cc1`, the inhibition is reported as -10.2% (inactive). For `COc1cc(N2C(=O)CC3(CCCC3)CC2=O)cc(OC)c1OC`, the inhibition was -8.06% (inactive). For `COc1ccc(S(=O)(=O)NCC(=O)NCc2cc(=O)n(C)c(=O)n2C)cc1F`, the inhibition was -4.59% (inactive). For `CSCCC(NC(N)=O)C(=O)N(C)CC(=O)Nc1ccc(C)cc1` (stereo unspecified), the inhibition was -0.9% (inactive). In the case of `CCOc1ccc(NC(=O)COc2ccc(S(=O)(=O)N3CCCC3)cc2)cc1`, the inhibition is reported as -11.3% (inactive).
